Experiment [1] concerns Human papillomavirus type 1a protein E7 (residues 44-93). The experiment is described as follows: HPV1a E7 fragment binders on microarrays, primary screen, biochemical, small-molecule microarray, residues 44-93, 635 nm fluorescence (AID 1108).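 Note: E7 fragment applied at 1 µg/mL in TBST for 1 h at 4 C; score combines spot fluorescence with its signal to noise ratio.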 Particulars: small-molecule microarray binding, fluorescence 635 nm; higher = more signal.
Experiment [2] in a line: modulators of HCV replicon luciferase signal, primary screen, HCV replication inhibitor project, Huh7 cells, luciferase reporter (AID 1109).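 Note: huh7 hepatoma cells harbouring a luciferase neomycin HCV replicon reporter; luciferase luminescence as measure of HCV replicon replication; test concentration not given here.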 Particulars: 48 h, higher = more signal.
For experiment [3], the target named is Left-right determination factor 2 (Homo sapiens) (UniProt O00292). The experiment is described as follows: LEFTY2 binders on small-molecule microarrays, primary screen, biochemical, small-molecule microarray, 635 nm fluorescence scan (AID 1110). Conditions: LEFTY2 binding, higher = more signal.
In experiment [4] the target is Calmodulin-1 (Homo sapiens) (UniProt P0DP23). The experiment is described as follows: CALM1 binders on microarrays, EGTA buffer, profiling panel, biochemical, small-molecule microarray, Cy5-labelled CALM1 (AID 1111).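 Note: labelled calmodulin applied in Tris saline Tween buffer holding calcium plus EGTA and DTT.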 Conditions: Cy5-CALM1 binding fluorescence, higher = more signal.
For experiment [5] the target is unchanged. The experiment is described as follows: calcium-bound CALM1 binders on microarrays, profiling panel, artefact control for SMM control-protein annotation, biochemical, small-molecule microarray, Cy5-labelled CALM1, plus calcium (AID 1112).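 Note: score merges spot fluorescence with signal to noise from triplicate slides.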 Particulars: Cy5-CALM1 binding fluorescence, higher = more signal.
A short description of experiment [6]: small-molecule microarray binders of probe aWnt5a, primary screen, biochemical, biotinylated probe, 635/667 nm fluorescence (AID 1113).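 Note: score merges 667 nm fluorescence intensity with signal-to-noise per printed feature.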 Conditions: higher = more signal.
The nature of experiment [7]: small-molecule microarray binders of probe aShh, primary screen, biochemical, biotinylated probe, 635/667 nm fluorescence (AID 1114).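 Note: probe is biotin-labelled aShh protein from a stem cell growth factor screen; measures binding of labelled protein to compounds printed on the slide; score merges feature fluorescence at 667 nm with signal-to-noise.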 Conditions: higher = more signal.
The nature of experiment [8]: small-molecule microarray binders of probe aNog, primary screen, biochemical, biotinylated probe, 635/667 nm fluorescence (AID 1115).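 Note: probe is biotinylated aNog protein used at 0.15 µg/mL for 1 h at 4 C; z-score combines 667 nm fluorescence of each spot with its signal to noise.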 Conditions: higher = more signal.
In experiment [9] the target is Torsin-1A-interacting protein 1 (Homo sapiens) (UniProt Q5JTV8). The experiment is described as follows: LAP1 binders from COS7 cell lysate, primary screen, small-molecule microarray, 635/667 nm fluorescence (AID 1116). Particulars: COS7-hLAP1 lysate binding, 635 nm fluorescence, higher = more signal.
Experiment [10] concerns the target Alpha-bungarotoxin (Bungarus multicinctus) (UniProt P60615). The experiment is described as follows: alpha-bungarotoxin binders on microarray, profiling panel, artefact control for SMM control protein annotation, biochemical, small-molecule microarray, Alexa647 label, 635/667 nm fluorescence (AID 1117). Particulars: alpha-BTX-A647 binding fluorescence, higher = more signal.

In a further experiment the target is Albumin (Bos taurus) (UniProt P02769). As to the kind of experiment: bovine serum albumin binders on microarray, profiling panel, artefact control for SMM control protein annotation, biochemical, small-molecule microarray, Alexa647 label, 635/667 nm fluorescence (AID 1118).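 Note: score merges 667 nm emission intensity and signal-to-noise per printed compound spot.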 Conditions: BSA-A647 binding, fluorescence 635 nm, higher = more signal.
Experiment [11] is described as follows: small-molecule microarray binders of probe aXIP, primary screen, biochemical, NeuroSMM set, 635/667 nm fluorescence (AID 1119).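 Note: probe is the protein aXip251-270 applied at 1 µg/mL to compound-printed slides; binding of probe to printed compounds measured as 667 nm fluorescence plus signal to noise.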 Conditions: higher = more signal, called active from +8 up or from −8 down.
Experiment [12] is described as follows: small-molecule binders of probe aNOTCH3, primary screen, biochemical, small-molecule microarray, 635/667 nm fluorescence (AID 1120).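 Note: probe is a biotin-tagged antibody raised against NOTCH3 rather than NOTCH3 protein; score merges spot fluorescence near 667 nm with spot signal to noise.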 Conditions: higher = more signal.
The nature of experiment [13]: small-molecule binders of probe aNOTCH2, primary screen, biochemical, small-molecule microarray, 635/667 nm fluorescence (AID 1121).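 Note: score merges feature fluorescence read at 667 nm with its signal to noise.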 Particulars: higher = more signal.
For experiment [14], the target named is Carbonic anhydrase 2 (Homo sapiens) (UniProt P00918). The experiment is described as follows: CAII small-molecule binders, profiling panel, biochemical, small-molecule microarray, Alexa647-labelled CAII (AID 1122). Conditions: CAII-A647 binding fluorescence, higher = more signal.
Experiment [15] is described as follows: COS7 lysate on small-molecule microarray, probe aHis, 635 nm (AID 1123).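 Note: z-score combines 667nm fluorescence intensity with signal-to-noise per printed compound spot.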 Conditions: COS7 cell lysate, fluorescence, higher = more signal.
A short description of experiment [16]: compound binding in COS7 lysate, probe aLAP1, primary screen, cell lysate, small-molecule microarray (AID 1124).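 Note: lysate comes from COS7 cells expressing LAP1 and is applied at 0.3 µg/mL; score merges spot fluorescence near 667 nm with signal-to-noise over triplicate slides.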 Conditions: probe aLAP1, fluorescence, higher = more signal.
The subject of a further experiment is Sam68 (KHDRBS1). As to the kind of experiment: Sam68 small-molecule binders, primary screen, biochemical, small-molecule microarray, 635 nm fluorescence (AID 1125).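 Note: score merges 667 nm channel intensity with signal to noise over triplicate slides.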 Particulars: small-molecule microarray binding, higher = more signal.
The subject of experiment [17] is Chordin-like protein 2 (CHRDL2). As to the kind of experiment: CHRDL2 small-molecule binders, primary screen, biochemical, small-molecule microarray, 635 nm fluorescence (AID 1126).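 Note: printed compound slides probed with Chrdl2 protein at 4 µg/mL for 1 h at 4 C; score merges 667 nm emission intensity with signal to noise over three replicate slides.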 Particulars: small-molecule microarray binding, fluorescence 635 nm; higher = more signal.
Experiment [18] has as its target Concanavalin-A (Canavalia ensiformis) (UniProt P02866). As to the kind of experiment: ConA small-molecule binders, primary screen, artefact control for SMM control protein annotation, biochemical, small-molecule microarray, Alexa647 label, 635 nm (AID 1127).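 Note: z combines 667 nm emission intensity with signal-to-noise across three replicate slides.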 Particulars: ConA-A647 binding fluorescence, higher = more signal.

Calls of active or inactive are those of the source.

Alpha-bungarotoxin (Bungarus multicinctus), sequence (P60615 whole entry, looked up): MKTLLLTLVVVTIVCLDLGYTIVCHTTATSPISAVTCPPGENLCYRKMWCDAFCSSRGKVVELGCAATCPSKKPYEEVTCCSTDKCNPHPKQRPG
Albumin (Bos taurus), sequence (P02769 whole entry, looked up): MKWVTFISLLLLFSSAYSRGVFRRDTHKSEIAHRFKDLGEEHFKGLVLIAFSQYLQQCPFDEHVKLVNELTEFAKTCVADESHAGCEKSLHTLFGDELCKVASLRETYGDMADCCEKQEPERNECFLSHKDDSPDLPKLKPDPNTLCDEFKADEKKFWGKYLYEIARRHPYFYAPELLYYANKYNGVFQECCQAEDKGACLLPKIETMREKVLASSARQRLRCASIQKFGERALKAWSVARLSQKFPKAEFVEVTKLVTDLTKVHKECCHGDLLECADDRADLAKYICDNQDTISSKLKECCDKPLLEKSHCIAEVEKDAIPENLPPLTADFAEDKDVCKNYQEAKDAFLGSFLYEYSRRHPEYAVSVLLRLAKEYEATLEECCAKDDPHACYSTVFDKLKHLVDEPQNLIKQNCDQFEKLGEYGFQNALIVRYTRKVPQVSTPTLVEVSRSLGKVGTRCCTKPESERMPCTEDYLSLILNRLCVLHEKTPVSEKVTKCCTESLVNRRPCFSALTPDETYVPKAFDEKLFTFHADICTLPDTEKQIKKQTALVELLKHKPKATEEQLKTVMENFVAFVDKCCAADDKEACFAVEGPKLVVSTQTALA
Torsin-1A-interacting protein 1 (Homo sapiens), sequence (Q5JTV8 whole entry, looked up): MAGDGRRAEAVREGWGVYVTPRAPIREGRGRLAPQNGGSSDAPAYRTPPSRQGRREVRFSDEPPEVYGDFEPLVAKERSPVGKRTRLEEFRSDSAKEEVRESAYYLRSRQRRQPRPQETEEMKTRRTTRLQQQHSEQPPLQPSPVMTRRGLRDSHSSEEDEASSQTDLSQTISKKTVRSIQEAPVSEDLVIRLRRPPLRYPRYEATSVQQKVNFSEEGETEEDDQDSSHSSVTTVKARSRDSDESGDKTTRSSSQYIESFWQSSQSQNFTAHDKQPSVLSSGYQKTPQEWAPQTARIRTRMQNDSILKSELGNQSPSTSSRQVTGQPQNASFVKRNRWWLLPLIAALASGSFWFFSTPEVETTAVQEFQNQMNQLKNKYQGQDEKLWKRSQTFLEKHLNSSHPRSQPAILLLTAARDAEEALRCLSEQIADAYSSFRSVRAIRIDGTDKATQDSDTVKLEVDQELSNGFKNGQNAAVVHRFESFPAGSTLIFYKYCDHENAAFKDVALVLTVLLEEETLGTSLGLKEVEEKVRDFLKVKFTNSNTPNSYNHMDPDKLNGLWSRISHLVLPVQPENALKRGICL
Left-right determination factor 2 (Homo sapiens), sequence (O00292 whole entry, looked up): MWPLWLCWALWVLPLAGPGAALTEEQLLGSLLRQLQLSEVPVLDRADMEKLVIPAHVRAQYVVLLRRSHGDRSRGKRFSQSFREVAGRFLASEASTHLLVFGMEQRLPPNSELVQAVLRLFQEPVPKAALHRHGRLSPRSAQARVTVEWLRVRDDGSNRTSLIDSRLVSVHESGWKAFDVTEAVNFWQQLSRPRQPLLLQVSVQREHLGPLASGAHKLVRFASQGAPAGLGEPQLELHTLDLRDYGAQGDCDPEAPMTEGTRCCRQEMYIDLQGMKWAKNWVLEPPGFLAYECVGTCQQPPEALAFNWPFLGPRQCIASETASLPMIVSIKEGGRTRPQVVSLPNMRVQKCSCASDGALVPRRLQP
Concanavalin-A (Canavalia ensiformis), sequence (P02866 whole entry, looked up): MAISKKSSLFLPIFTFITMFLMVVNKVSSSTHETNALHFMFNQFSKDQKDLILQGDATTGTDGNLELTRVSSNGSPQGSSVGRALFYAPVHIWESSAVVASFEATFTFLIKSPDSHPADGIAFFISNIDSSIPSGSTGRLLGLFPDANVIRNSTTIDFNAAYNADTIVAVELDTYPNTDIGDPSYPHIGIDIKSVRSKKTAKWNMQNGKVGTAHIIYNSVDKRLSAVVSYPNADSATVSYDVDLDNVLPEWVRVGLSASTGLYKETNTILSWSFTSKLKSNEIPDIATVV

On to `CN(C)CCCN1C(=O)[C@@]2(c3ccc([N+](=O)[O-])cc3)CC(=O)N(C3CCCCC3)[C@@H]2c2ccc(CO)cc21`, for which the composite z-score in experiment [1] was -0.274; in [3], 0.0478; in experiment [4], -0.126; in [5], -0.361; in [6] it was -0.104; in [7], -0.304. In addition, the composite z-score in experiment [8] is -0.118; in experiment [9], -1.4; in experiment [10], 0.25; with Albumin (Bos taurus) it was -0.4; in experiment [12], -0.0665; in experiment [13] it was -0.0455. For the same molecule, the composite z-score in [14] is -0.622; in experiment [15], -0.317; in experiment [16], -0.233; in the experiment with Sam68 (KHDRBS1) it was -0.395; in [17] it was -0.137; in [18], 0.209. Besides, the z-score in [2] was -0.493. Also, the composite Z-score in experiment [11] is 0.0831 (inactive).
Turning to `NC(=O)NCC#Cc1ccc2c(c1)[C@]1(C(=O)N2)[C@H](c2ccccc2OCCO)N2[C@H](c3ccccc3)[C@H](c3ccccc3)OC(=O)[C@H]2[C@@H]1C(=O)N1CCCCCCC1`, the composite z-score stood at 1.43 in experiment [1]; 1.34 in experiment [3]; 2.9 in [4]; 1.55 in experiment [5]; 1.18 in [6]; 0.728 in experiment [7]. Besides, the composite z-score in experiment [8] was found to be 3.1; in [9], 4.58; in experiment [10], 3.37; in the experiment with Albumin (Bos taurus), 0.0389; in [12], 1.72; in [13], 0.813. Further, the composite z-score in experiment [14] is 0.951; in experiment [15] it was 3.72; in [16], 1.86; in the experiment on Sam68 (KHDRBS1), 1.29; in [17], 1.05; in [18] it was 1.11. The molecule also gave a z-score in [2] of -0.968. Further, the composite Z-score in [11] was 4.09 (inactive).
With `CCOC(=O)C[C@H]1[C@H](OC(=O)c2cc3ccccc3oc2=O)[C@@H](NC(=O)c2ccc3ccccc3c2)c2cc(OCCCO)ccc2N1C(=O)c1ccccc1`, the composite z-score in experiment [1] was 1.39; in [3] it was 0.129; in experiment [4] it was -0.0786; in experiment [5], -0.337; in experiment [6], -0.12; in [7], 0.214. The composite z-score in [8] was -0.0863; in [9], 0.739; in experiment [10] it was 0.43; in the experiment with Albumin (Bos taurus), 0.342; in experiment [12], 0.0745; in experiment [13], -0.123. Besides, the composite z-score in experiment [14] was determined as 0.571; in experiment [15] it was 0.224; in experiment [16] it was 0.334; with Sam68 (KHDRBS1), 1.29; in experiment [17], 0.234; in experiment [18], 0.275. For the same molecule, the z-score in experiment [2] was -0.593. The composite Z-score in [11] is 0.465 (inactive).
`O=C1O[C@@H](c2ccccc2)[C@@H](c2ccccc2)N2[C@@H](c3ccc(O)cc3)[C@]3(C(=O)Nc4ccccc43)[C@@H](C(=O)N3CCCCCCC3)[C@H]12`: the composite z-score in [1] turned out to be 1.47; in experiment [3], 0.695; in [4] it was 2.86; in experiment [5], 1.61; in experiment [6] it was 1.37; in [7], 2.07. Also, the composite z-score in experiment [8] was -0.531; in [9], 4.6; in [10] it was 3.12; with Albumin (Bos taurus), 0.875; in experiment [12], 1.82; in [13], 0.464. Also, the composite z-score in [14] was determined as 0.89; in experiment [15], 3.78; in experiment [16], 1.14; in the experiment with Sam68 (KHDRBS1), 1.29; in experiment [17], 1.11; in experiment [18], 1.17. Also, the z-score in experiment [2] is -1.93. The composite Z-score in [11] was 5.98 (inactive).
For the molecule `C=C(COC)/C(=C/C[C@H](OC(C)=O)c1ccccc1OCCO)c1cnc2ccccc2c1`, the composite z-score in experiment [1] was 1.29; in experiment [3] it was 0.425; in experiment [4] it was 0.177; in experiment [5], -0.173; in [6] it was -0.0944; in experiment [7] it was 0.0756. Moreover, the composite z-score in experiment [8] was 0.226; in experiment [9], -0.0998; in experiment [10], 0.625; with Albumin (Bos taurus), 0.185; in [12], -0.0044; in [13], -0.14. In addition, the composite z-score in experiment [14] was 0.648; in experiment [15], 0.649; in [16] it was -0.186; in the experiment on Sam68 (KHDRBS1), 1.06; in experiment [17], 1; in experiment [18], 0.49. Also, the z-score in [2] was -1.57. Also, the composite Z-score in experiment [11] was 0.115 (inactive).
`C#C[C@H]1Oc2ccccc2S(=O)(=O)N2CCC[C@@H]12`: the composite z-score was -0.137 in experiment [1]; 0.533 in experiment [3]; -0.982 in experiment [4]; -0.495 in experiment [5]; -0.169 in experiment [6]; 0.0815 in experiment [7]. Moreover, the composite z-score is -0.1 in experiment [8]; 0.0849 in [9]; -0.288 in [10]; -1.3 in the experiment with Albumin (Bos taurus); 0.0026 in [12]; -0.0548 in experiment [13]. The composite z-score was -0.156 in [14]; -0.117 in experiment [15]; 0.0504 in experiment [16]; -0.399 in the experiment with Sam68 (KHDRBS1); 0.839 in experiment [17]; -1.55 in experiment [18]. This molecule yielded a z-score in experiment [2] of -0.871. Moreover, the composite Z-score in [11] was -0.0662 (inactive).

Values taken from PubChem BioAssay.
